Results filed as inconclusive are left out. A number with no mark means an inactive call. Active and inactive are the calls of the source. Unless noted, calls follow the shape of the dose curve; as a rule, active = well fitted curve in the direction sought with a large enough effect in the repeat runs; inconclusive = weak or mixed curves; inactive = no such curve, though single readings can be large; an effect the other way counts as inactive or inconclusive.
molecular target: Aryl hydrocarbon receptor (Homo sapiens) (UniProt P35869); assay: qHTS assay to identify small molecule that activate the aryl hydrocarbon receptor (AhR) signaling pathway (AID 743085); conditions: HepG2 AhR-luc (HG2L7.5c1), luciferase, 24 h; series mostly up to 70.3 µM; activation: at the top concentration; also: nearly all actives have a fitted effect of over 15% in size; also: potency is read from the fitted curve at half-maximal effect;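 as to activation: HG2L7.5c1 human HepG2 liver cells with stably integrated DRE-driven firefly reporter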
In short: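 A multiplexed format paired cell viability (CellTiter-Fluor fluorescence) with AhR-dependent luciferase output (ONE-Glo luminescence) in the same wells of HepG2 DRE-luc cells after 24 h compound exposure at 37C.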
% is scaled to controls: 0 for no effect and ±100 for the full control effect.

Chain of Aryl hydrocarbon receptor (Homo sapiens) (P35869 whole entry, looked up): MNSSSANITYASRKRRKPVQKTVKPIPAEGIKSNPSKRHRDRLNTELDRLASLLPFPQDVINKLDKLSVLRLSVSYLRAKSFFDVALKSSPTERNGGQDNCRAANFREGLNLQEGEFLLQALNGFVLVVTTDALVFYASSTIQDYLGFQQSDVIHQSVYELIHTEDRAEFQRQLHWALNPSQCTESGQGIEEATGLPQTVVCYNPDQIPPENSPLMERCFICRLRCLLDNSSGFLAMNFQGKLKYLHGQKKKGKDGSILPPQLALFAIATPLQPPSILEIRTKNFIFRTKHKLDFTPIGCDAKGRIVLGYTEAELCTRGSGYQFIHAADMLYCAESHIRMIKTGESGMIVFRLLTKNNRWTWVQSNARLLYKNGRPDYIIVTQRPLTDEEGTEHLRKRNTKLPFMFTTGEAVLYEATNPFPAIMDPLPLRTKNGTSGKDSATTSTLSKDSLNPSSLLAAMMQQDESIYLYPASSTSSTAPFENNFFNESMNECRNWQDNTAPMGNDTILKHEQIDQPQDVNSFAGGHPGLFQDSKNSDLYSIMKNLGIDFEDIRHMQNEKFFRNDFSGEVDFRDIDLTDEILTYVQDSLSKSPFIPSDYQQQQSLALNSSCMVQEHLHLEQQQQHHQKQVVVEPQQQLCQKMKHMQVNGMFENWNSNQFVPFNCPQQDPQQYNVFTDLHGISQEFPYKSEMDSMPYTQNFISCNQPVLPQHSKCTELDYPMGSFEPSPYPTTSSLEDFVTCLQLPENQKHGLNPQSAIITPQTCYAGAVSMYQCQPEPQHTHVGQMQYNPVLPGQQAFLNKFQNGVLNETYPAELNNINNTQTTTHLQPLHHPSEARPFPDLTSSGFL

Structure (SMILES)	activation	Potency
CC1=C(CC(=O)O)c2cc(F)ccc2/C1=C\c1ccc(S(C)(=O)=O)cc1	5.33%	
CN(C)C(=O)NC1(c2ccccc2)CCN(CCC[C@]2(c3ccc(Cl)c(Cl)c3)CCCN(C(=O)c3ccccc3)C2)CC1	-0.438% [at 32.5 µM]	
CC(C)=CCCC(C)CCOC=O (stereo not given)	-0.132%	
O=c1oc2c(O)c(O)cc3c(=O)oc4c(O)c(O)cc1c4c23	-0.625%	
O=c1[nH]c(=O)n([C@H]2C[C@H](O)[C@@H](CO)O2)cc1C(F)(F)F	-1.1%	
CN1CCC[C@@H]1Cc1c[nH]c2ccc(CCS(=O)(=O)c3ccccc3)cc12	4.01%	
CN1[C@@H]2CC[C@H]1CC(OC(=O)c1c[nH]c3ccccc13)C2 (stereo not given in full)	-0.86%	
Nc1ccc(Oc2ccc(N)c(N)c2)cc1		1.54 µM (active)
O=[N+]([O-])c1nccn1CO[C@@H](CO)[C@H](O)CO	3.35%	
OCc1ccccc1O	2.26%	
CN(CCCN1c2ccccc2CCc2ccccc21)CC(=O)c1ccc(Cl)cc1		29.8 µM (active)
CC1=C2[C@H](/C=C(\C)C(=O)O)CC[C@@H](C)[C@H]2CC1	2.83% [at 95 µM]	
CCCCC(=O)O[C@]1(C(=O)CO)[C@H](C)C[C@H]2[C@@H]3CCC4=CC(=O)C=C[C@]4(C)[C@@]3(F)[C@@H](O)C[C@@]21C	14.2%	
CCCCCCCCCCCCOCCOS(=O)(=O)O	2.14%	
CC1(O)CSC(C)(O)CS1 (stereo not given)	4.44%	
CCCCNC(=S)NCCCC	-0.441%	
COC(=O)N[C@H](C(=O)N[C@@H](Cc1ccccc1)[C@@H](O)CN(Cc1ccc(-c2ccccn2)cc1)NC(=O)[C@@H](NC(=O)OC)C(C)(C)C)C(C)(C)C	3.39%	
CC[C@H]1CC[C@H](NCc2cc3c(cc2OC)[C@H]2C[C@H]2C(=O)N3C)[C@H](c2ccccc2)N1	-0.206%	
NC1=NCC2c3ccccc3Cc3ccccc3N12 (stereo not given)	-0.641%	
CC1=NN(c2cc(Cl)c(S(=O)(=O)O)cc2Cl)C(=O)C1N=Nc1ccc(S(=O)(=O)O)cc1 (stereo not given)	1.71%	
CCOC(=O)COc1ccc2c(c1)CC(NCC(O)c1cccc(Cl)c1)CC2 (stereo not given)	-0.211%	
CCC(=O)c1ccc2c(c1)N(CCCN(C)C)c1ccccc1S2	6.01%	
CN1CCN(C2=Nc3cc(F)ccc3Cc3ccccc32)CC1	-1.02%	

system: not listed separately; assay: qHTS assay to identify small molecule that activate the aryl hydrocarbon receptor (AhR) signaling pathway - cell viability counter screen (AID 743086); conditions: HepG2-AhR-luc viability, CellTiter-Fluor, 24 h; series mostly up to 70.3 µM; viability change, negative = cytotoxic: at the top concentration;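 also: HepG2 liver cells carrying the AhR DRE luciferase reporter; nearly all actives have a fitted effect of over 45% in size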
In short: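 Cytotoxicity counter screen: CellTiter-Fluor signal (30 min, 37 C) in 4000 HepG2 cells/well carrying the DRE-luciferase reporter, following 24 h compound exposure at 37 C.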

Structure (SMILES)	viability change, negative = cytotoxic
NNS(=O)(=O)c1ccc(Oc2ccc(S(=O)(=O)NN)cc2)cc1	-9.38%
CC1=C(CC(=O)O)c2cc(F)ccc2/C1=C\c1ccc(S(C)(=O)=O)cc1	-14.2%
CC(C)=CCCC(C)CCOC=O (stereo not given)	12.3%
OCC(CBr)(CBr)CBr	-1.62%
NC(Cc1ccc(F)cc1)C(=O)O (stereo not given)	2.78% [at 8.47 µM]
O=c1oc2c(O)c(O)cc3c(=O)oc4c(O)c(O)cc1c4c23	-2.33%
O=C1CCCc2ccccc21	-9.03% [at 95 µM]
CCOc1ccccc1N	7.06%
O=c1[nH]c(=O)n([C@H]2C[C@H](O)[C@@H](CO)O2)cc1C(F)(F)F	6.54%
CNCCC(Oc1ccccc1OC)c1ccccc1 (stereo not given)	0.417%
OCc1ccccc1O	-0.929%
CCCOCCC	11.6%
NC(=O)Cc1cccc(C(=O)c2ccccc2)c1N	13.1%
Cc1cc(S(=O)(=O)O)c(N)cc1Cl	4.02% [at 95 µM]
OC[C@H]1O[C@@H](O[C@H]2[C@H](O)[C@@H](O)[C@H](O)O[C@@H]2CO)[C@H](O)[C@@H](O)[C@H]1O	13.4%
CC1=C2[C@H](/C=C(\C)C(=O)O)CC[C@@H](C)[C@H]2CC1	2.83% [at 95 µM]
CCCCC(=O)O[C@]1(C(=O)CO)[C@H](C)C[C@H]2[C@@H]3CCC4=CC(=O)C=C[C@]4(C)[C@@]3(F)[C@@H](O)C[C@@]21C	11.5%
CCCCCCCCCCCCOCCOS(=O)(=O)O	0.324%
CC1(O)CSC(C)(O)CS1 (stereo not given)	-0.945%
COC(=O)c1ccc2cc(C(=O)OC)ccc2c1	-0.806% [at 32.5 µM]
Cn1cnc2c(F)c(Nc3ccc(Br)cc3Cl)c(C(=O)NOCCO)cc21	-24.2%
O=C(Cl)c1cccc([N+](=O)[O-])c1	11.2%
CC(C)Nc1nc(N)nc(Cl)n1	5.14%
O=C(O[C@@H](C(=O)O)[C@@H](OC(=O)c1ccccc1)C(=O)O)c1ccccc1	6.65% [at 95 µM]
NC1=NCC2c3ccccc3Cc3ccccc3N12 (stereo not given)	3.07%

molecular target: Peroxisome proliferator-activated receptor gamma (Homo sapiens) (UniProt P37231); assay: qHTS assay to identify small molecule agonists of the peroxisome proliferator-activated receptor gamma (PPARg) signaling pathway (AID 743094; active = well fitted activation curve with a large enough effect in the signal ratio in the repeat runs, not every such curve was filed as active; the % refers to the signal ratio); conditions: HEK293H PPARg-UAS-bla, beta-lactamase FRET ratio, 17 h; series mostly up to 57 µM; activation: at the top concentration
In short: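 Following 5 h plating at 37C, PPARg-bla HEK293H cells receive compound or DMSO for 17 h; fluorescence intensity is recorded after LiveBLAzer B/G loading for 1 h at room temperature.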

Chain of Peroxisome proliferator-activated receptor gamma (Homo sapiens) (P37231 whole entry, looked up): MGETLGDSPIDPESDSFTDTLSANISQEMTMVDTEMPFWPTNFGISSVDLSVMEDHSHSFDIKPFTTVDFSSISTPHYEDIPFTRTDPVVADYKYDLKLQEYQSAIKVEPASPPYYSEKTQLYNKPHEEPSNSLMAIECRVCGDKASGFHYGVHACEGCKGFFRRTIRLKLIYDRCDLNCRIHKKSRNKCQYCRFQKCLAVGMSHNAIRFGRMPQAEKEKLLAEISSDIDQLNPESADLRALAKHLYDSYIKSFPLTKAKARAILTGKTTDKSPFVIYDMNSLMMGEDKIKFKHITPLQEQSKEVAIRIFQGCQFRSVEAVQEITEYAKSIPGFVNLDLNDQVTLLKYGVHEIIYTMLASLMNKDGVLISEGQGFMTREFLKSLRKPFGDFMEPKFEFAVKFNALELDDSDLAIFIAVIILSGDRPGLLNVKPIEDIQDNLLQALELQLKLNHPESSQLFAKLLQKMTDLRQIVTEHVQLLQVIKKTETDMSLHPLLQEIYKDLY

Structure (SMILES)	activation
NNS(=O)(=O)c1ccc(Oc2ccc(S(=O)(=O)NN)cc2)cc1	1.62%
OCC(CBr)(CBr)CBr	-4.43%
NC(Cc1ccc(F)cc1)C(=O)O (stereo not given)	0.33% [at 7.08 µM]
O=C1CCCc2ccccc21	0.715% [at 78.9 µM]
CCOc1ccccc1N	-1.41%
CN1[C@@H]2CC[C@H]1CC(OC(=O)c1c[nH]c3ccccc13)C2 (stereo not given in full)	0.177%
Nc1ccc(Oc2ccc(N)c(N)c2)cc1	2.8%
O=[N+]([O-])c1nccn1CO[C@@H](CO)[C@H](O)CO	-0.248%
CNCCC(Oc1ccccc1OC)c1ccccc1 (stereo not given)	-8.14%
CCCOCCC	-0.124%
NC(=O)Cc1cccc(C(=O)c2ccccc2)c1N	-3.64%
Cc1cc(S(=O)(=O)O)c(N)cc1Cl	4.38% [at 78.9 µM]
OC[C@H]1O[C@@H](O[C@H]2[C@H](O)[C@@H](O)[C@H](O)O[C@@H]2CO)[C@H](O)[C@@H](O)[C@H]1O	2.36%
COC(=O)c1ccc2cc(C(=O)OC)ccc2c1	-0.11% [at 26.2 µM]
CCCCNC(=S)NCCCC	-2.29%
Cn1cnc2c(F)c(Nc3ccc(Br)cc3Cl)c(C(=O)NOCCO)cc21	1.75%
O=C(Cl)c1cccc([N+](=O)[O-])c1	0.792%
CC(C)Nc1nc(N)nc(Cl)n1	0.297%
O=C(O[C@@H](C(=O)O)[C@@H](OC(=O)c1ccccc1)C(=O)O)c1ccccc1	-2.94% [at 78.9 µM]
CC1=NN(c2cc(Cl)c(S(=O)(=O)O)cc2Cl)C(=O)C1N=Nc1ccc(S(=O)(=O)O)cc1 (stereo not given)	1.46%
CCOC(=O)COc1ccc2c(c1)CC(NCC(O)c1cccc(Cl)c1)CC2 (stereo not given)	4.83%
CN1CCN(C2=Nc3cc(F)ccc3Cc3ccccc32)CC1	-8.56%
